# Hit rate of the full screen: of about 48,000 compounds, about 13,000 (27%) showed an effect of 50% or more. The list shows a part of the results.
# Tested on: Wolbachia pipientis
# Experiment: Anti-Wolbachia Cell-Based Screen
# Format: functional
# Design: scale not given: in the data most compounds retested in dose-response had high values
# Conditions: 5 µM
row,Structure (SMILES),Percent Effect
1,CC(C)N1CCC(NC(=O)NCc2cccnc2)C1 (stereo not drawn),-0.2987%
2,Cn1nc2c(cc1=O)CN(Cc1ccc(-n3cccn3)cc1)CC2,6.074%
3,CCS(=O)(=O)NCCNc1cc(-n2cccc2)ncn1,9.537%
4,C[C@@H]1CN(Cc2nc(C(N)=O)no2)CC[C@@]1(O)C1CCOCC1,-5.887%
5,CNC(=O)c1cc(NC(=O)NC(C)CCc2cccn2C)ccc1F (stereo not drawn),0.1416%
6,Cc1noc(C2CCCN2C(=O)C2CCC2)n1 (stereo not drawn),124.3%
7,O=C(Cc1ccccc1Cl)Nc1ccn(CCN2CCOCC2)n1,-48.65%
8,Cc1ccnc(NC(=O)c2ccc(Br)o2)c1,-3.231%
9,CCc1cnc(C)nc1NCCN1CCOCC1,-2.451%
10,CCc1ccccc1OC1CN(C(=O)c2sccc2N)C1,9.804%
11,CN(Cc1ccsc1)C(=O)c1cccc(S(=O)(=O)NC(C)(C)C)c1,0.007999%
12,O=C(O)C(F)(F)F.c1ccc(CN2Cc3[nH]nc(COCC4CC4)c3C2)nc1,-4.447%
13,CN(CC1CCCO1)C1CCN(CCc2ccccn2)CC1 (stereo not drawn),4.903%
14,COc1c(C)cnc(CN2CCC(N(C)C(=O)C(C)OC)CC2)c1C (stereo not drawn),99.72%
15,CN(Cc1csc(-c2cccs2)n1)Cc1ncccc1C(=O)O,6.204%
16,CC(C)N(Cc1ccc(C#N)cc1)C(=O)Nc1ccncc1,-13.59%
17,Cc1csc2c(N3CCC(NCCCC4CCOC4)CC3)ncnc12 (stereo not drawn),7.139%
18,Cn1cccc1C(=O)N1CC[C@H]2[C@@H]1CCC(=O)N2CC1CC1,-7.905%
19,CCOc1ccc(CC(=O)N2CCN(c3nccn3CC)CC2)cc1.Cl,105.4%
20,Cc1cc(C)n(CC2CN(Cc3cccc(C(N)=O)c3)CCO2)n1 (stereo not drawn),-10.5%
21,CN(C)CCN1CCOCC2(C1)CN(Cc1nccs1)CCO2.O=C(O)C(F)(F)F.O=C(O)C(F)(F)F.O=C(O)C(F)(F)F (stereo not drawn),-2.784%
22,O=C1C(NCc2cccc(O)c2)CCN1Cc1ccccc1 (stereo not drawn),0.7589%
23,Cc1nc(CNC(=O)Nc2ccc(N(C)C)nc2)sc1C,-4.03%

row,Structure (SMILES),Percent Effect
1,O=C(O)C(F)(F)F.O=C(O)C(F)(F)F.c1ccc(CN2CCCn3nnc(COc4ccccn4)c3C2)nc1,-12.56%
2,CCc1cnc(C)nc1NCC(O)CN1CCCCCC1 (stereo not drawn),-1.473%
3,Cc1ccc(C(=O)NC(CN2CCCC2)c2ccccc2)c(=O)[nH]1 (stereo not drawn),-7.426%
4,Cn1ccnc1CN1CCC2(CC1)CN(CC1CC1)C(=O)CO2,-0.08379%
5,CCNc1cc2c(nn1)CCN(C(=O)CC1CCCCC1)C2,-4.667%
6,Cc1cccc(CN2C[C@@H]3OCCN(CC(=O)N(C)C)[C@@H]3C2)c1.O=C(O)C(F)(F)F,97.29%
7,CN(C)[C@@H]1CCN(S(=O)(=O)c2cn(C)cn2)[C@H]1Cc1cccnc1.O=C(O)C(F)(F)F.O=C(O)C(F)(F)F.O=C(O)C(F)(F)F,0.7375%
8,CC(C)(NC(=O)NCc1cccc(Br)c1)C(=O)O,23.95%
9,CC[C@@]1(O)CCN(c2ncc(Cl)cc2C(F)(F)F)C[C@H]1O,-3.293%
10,CCc1cc(N2CCS(=O)(=O)CC2)n2nc(C)c(C)c2n1,1.934%
11,CN(C)c1ncncc1NC(=O)Cc1c[nH]c2ccc(F)cc12,-1.659%
12,COCC1CN(C(=O)c2ccco2)Cc2cn(C)nc21.O=C(O)C(F)(F)F (stereo not drawn),-0.009633%
13,O=S(=O)(c1cccnc1)N1CCN(CCn2ccnc2)CC1,2.586%
14,O=C(O)C(F)(F)F.O=S(=O)(NC[C@]12COC[C@H]1CN(c1ncc(F)cn1)C2)C1CC1,7.707%
15,Cc1ccc(CNC[C@H]2Cn3cc(-c4ccccc4)nc3CO2)cc1,-14.25%
16,O=C(c1ccco1)N1CCC(CSCc2ccco2)CC1,-5.267%
17,Cc1noc(C)c1C(=O)N1CCCN(C)c2ccc(Cl)cc21,90.03%
18,O=C(CCc1nccs1)N1CCC(N2CCNC2=O)CC1,-13.84%
19,N#Cc1ccccc1C(=O)N1C[C@@H](CN2CCOCC2)[C@@H](CO)C1,-6.039%
20,Cn1cc(Cl)cc1C(=O)N1CCN(Cc2ccsc2)CC1,-5.701%
21,O=C1CSCN1Cc1nc(-c2ccc(N3CCCCC3)cc2)no1,-5.803%
22,CC(C)N1CCC(c2nc3ccc(-c4ccnn4C)cn3n2)CC1.O=C(O)C(F)(F)F,101.4%
23,O=S1(=O)C[C@@H]2[C@H](C1)N(Cc1ncc[nH]1)CCN2C/C=C/c1ccccc1,-2.971%

row,Structure (SMILES),Percent Effect
1,CN1CC(c2n[nH]c(=O)n2-c2cccc(Cl)c2)CC1=O (stereo not drawn),-17.26%
2,CC(CNS(C)(=O)=O)c1ccc(F)c(F)c1 (stereo not drawn),0.4429%
3,CS(=O)(=O)Cc1cccc(C(=O)N2CCCC(n3cccn3)C2)c1 (stereo not drawn),7.401%
4,O=C(c1ccc2c(c1)COC2)N1CCCN(Cc2cscn2)CC1,97.01%
5,CNS(=O)(=O)c1ccc(C(=O)N2CCCCC2c2ccc(C)cc2)o1 (stereo not drawn),124%
6,CS(=O)(=O)NCC1CCN(C(=O)Oc2ccccc2)CC1,-10.63%
7,Cc1nccn1CCN(C)C(=O)c1cn(-c2ccccc2)nn1,107.7%
8,CCn1c(C2CCN(C(=O)c3cc(CC(C)C)on3)CC2)nn(C)c1=O,100.4%
9,O=C(NC1CC1)N1CCc2ccc(=O)n(CC3CC3)c2CC1,7.486%
10,O=C(Cc1ccccc1F)N1CCCCC1c1ccn2ccnc2n1 (stereo not drawn),125%
11,CC(=O)N1C[C@H](c2cc(O)nc(C)n2)[C@@H](c2ccccc2F)C1,117%
12,COC1CN(C(=O)C2CC2)CCC(=O)N(C)c2ccccc21 (stereo not drawn),115%
13,CCOCCC(=O)NCC(C)c1ccsc1 (stereo not drawn),1.929%
14,COc1ccnc(CN2CCCC(CCc3ccc(F)cc3)C2)c1OC (stereo not drawn),-12.62%
15,NCc1cc(NCC(c2ccccn2)N2CCOCC2)ncn1 (stereo not drawn),-3.716%
16,COCCCC1(C(=O)O)CCCN(Cc2ccccc2C)C1 (stereo not drawn),-5.241%
17,O=C(NCCc1ccccc1)N1CCCCC1C1OCCO1 (stereo not drawn),1.192%
18,CCn1nc(C)c(C(C)Nc2cc(C3CCNCC3)nc(C)n2)c1C (stereo not drawn),97.89%
19,COCC1c2nnn(C)c2CCN1C(=O)Cc1ccc2c(c1)OCO2 (stereo not drawn),20.75%
20,CNC(=O)c1cccc(CCNC2CCSc3ccccc32)c1 (stereo not drawn),-5.556%
21,CC1c2ncc(Cn3cncn3)n2CCN1C(=O)C1CCOCC1 (stereo not drawn),-2.006%
22,CC[C@H](C)Nc1ncc(-c2cccc(NC(=O)CNC)c2)cn1,114.1%
